Results: PubChem BioAssay (NCI)
About 83,000 compounds went through this panel and 20% of them were active in at least one assay; those are over-represented in the sample as a whole.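 Single-dose data. Exposure time 48 hours. Values below 10 considered active.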 Values without a mark were called inactive. Active and inactive are the calls of the source.

tested on: HCT-116 colon; assay: NCI-60 one-dose screen, 48 h (100 = growth as untreated, 0 = no growth, -100 = all killed); settings: 10 µM unless noted
Method: Growth inhibition of the HCT-116 human tumor cell line is measured as a screen for anti-cancer activity. Cells are grown in 96 well plates and exposed to the test compound for 48 hours. Compounds are tested at a single concentration, which is 10^-5 M for most compounds. The reported endpoint is percent growth (GI% or GIPRCNT), where numbers from 0 - 100% represent growth inhibition, and numbers from -100% - 0 represent cell death. For example, a value of 40 represents 60% growth inhibition. A value of 0 means no net growth occurred over the course of the experiment. A value of -40 indicates 40% of cells at the beginning of the experiment died by the end of the experiment. A value of -100 means all cells are dead at the end of the experiment.
NCI-60 Human Tumor Cell Lines Screen was performed using the standard one-dose NCI protocol, which is described in more detail at https://dtp.cancer.gov/discovery_development/nci-60/default.htm.
Compounds with GIPRCNT values below 10 were considered active. Activity score was based on GIPRCNT using the following formula: […]
Score is 0 for GIPRCNT values of 100 or above, 50 for GIPRCNT values of 0, and 100 for GIPRCNT values of -100.

Compound | growth
Cc1ccc2c(-c3nnc(N)s3)cc(=O)oc2c1C | 95.6%
Cc1nc2c(c(=O)[nH]1)C(c1ccccc1)c1ccc3ccccc3c1O2 (stereo not given) | 21.3%
CC(=C(c1ccc(OCCN2CCCCC2)cc1)c1ccc(OCCN2CCCCC2)cc1)c1ccc(Cl)cc1 | -88.9% (active)
O=C(O)c1ccc(-c2ccc(/C=N/Nc3nc(Nc4ccccc4)nc(N4CCCCC4)n3)o2)cc1 | 57.8%
C=C(C)[C@@H]1CC[C@]2(COC(C)=O)CC[C@]3(C)[C@H](CC[C@@H]4[C@@]5(C)CCCN(C(C)=O)C(C)(C)[C@@H]5CC[C@]43C)[C@@H]12 | -35.7% (active)
C#COc1cccc(Nc2ncnc3cc(NC(=O)[C@@H](C)Cl)ccc23)c1 | 9.6% [6.25 µM] (active)
COc1cccc(CNc2c3ccccc3nc3ccccc23)c1 | 9.89% (active)
c1nc2ccc(-c3cc4ccc5[nH]ncc5c4c4c3CCCC4)cc2[nH]1 | 7.07% (active)
O=C(/C=C/c1ccc(Oc2ccc(Br)cc2)cc1)c1ccc(Br)cc1 | 97.6%
COc1ccc2c(c1)c(-c1nc(-c3c[nH]c4ncccc34)cs1)cn2CCO | 50.9%
C[C@H](C(=O)N(CCc1ccc(Cl)c(Cl)c1)Cc1cncs1)[C@@H]1CC[C@H](C[C@H](C)n2cc(CN3CCC(c4ccc(Cl)cc4)CC3)nn2)O1 | 92.5%
CC/C=C\CCC/C=C1/C(=O)C=C[C@@H]1C/C=C\CCCC(=O)OC | -52.4% (active)
Cc1cccc(-c2nc(Nc3ccc4ncsc4c3)c3ccccc3n2)n1 | 77.4%
Cc1cn(-c2cc(NC(=O)c3cncc(C#Cc4c(N)ncc5ccc(F)cc45)c3)cc(C(F)(F)F)c2)cn1 | 19.4%
CC1(C)N=C(N)N=C(N)N1c1cccc(CCc2ccccc2)c1 | 19.8%
Cc1ccc(C(=O)c2ccc(CC(=O)NN3C(=O)c4ccccc4C3=O)n2C)cc1 | 107%
O=C1Nc2c(C(=O)O)cccc2/C1=N/c1n[nH]c(=S)s1 | 96.2%
CCc1n(Cc2ccc3ccccc3n2)cc[n+]1Cc1ccc2ccccc2n1 | 35%
C[C@@H]1O[C@@H](O[C@@H]2C[C@H](c3ccc4c(c3O)C(=O)C3=C(C4=O)[C@@]4(O)C(=O)C[C@](C)(O)C[C@@]4(O)C=C3)O[C@H](C)[C@H]2O)CC[C@@H]1O[C@H]1C[C@@H](O)[C@H](O)[C@@H](C)O1 | 91.1%
COc1cccc(Nc2ncnc3cc(NC(=O)CCl)ccc23)c1 | -53.8% (active)

Compound | growth
COc1cc(OC)c(C(=O)C(CN(C)C)CN(C)C)cc1OC | -65.6% (active)
NC1(CO)COC(c2ccccc2)OC1 (stereo not given) | 115%
CCN(CC)CCCN1C(=O)c2c(c(C)c3c(oc4ccc(O)cc43)c2C)C1=O | -77.9% (active)
O=C1c2ccccc2C(=O)C1c1ccc(Br)cc1 | 92.4%
CCNc1nc(O)c(/C=C2\C=Nc3ncccc32)s1 | 3.99% (active)
CC1(C)CC(=O)c2c(nn(-c3ccc(Br)cc3)c2-c2cn(-c3ccccc3)nc2-c2cccnc2)C1 | 85%
CC(=O)c1ccc(Nc2nccc(-c3ccc4ccccc4c3)n2)cc1 | 104%
COc1ccc(C(=O)Cn2c(C(=O)c3ccc(OC)cc3)nc3ccccc32)cc1 | 12.2%
O=S(=O)(NCCCNc1nccc(-c2c(-c3cccc(F)c3)nc3occn23)n1)c1ccc(F)cc1 | 34%
CCN(CC)CCN1C(=O)c2c(c(C)c3c(oc4ccc(O)cc43)c2C)C1=O | -62.6% (active)
C#CC#CC#CC#CC#CC#CC#CC#CCC1OC[C@H](COC(=O)O[C@@H](C(=O)O[C@H]2C[C@@]3(O)[C@@H](OC(=O)c4ccccc4)[C@@H]4[C@]5(OC(C)=O)CO[C@@H]5C[C@H](O)[C@@]4(C)C(=O)[C@H](OC(C)=O)C(=C2C)C3(C)C)[C@@H](NC(=O)c2ccccc2)c2ccccc2)O1 (stereo not given in full) | 14.2%
CCOC(=O)c1c(C)nc2ccccc2c1/C=C/c1ccccc1 | 59.5%
CC1(C)[C@@H](O[C@@H]2OC[C@@H](O[C@@H]3O[C@H](CO)[C@@H](O)[C@H](O)[C@H]3O[C@@H]3OC[C@@H](O)[C@H](O)[C@H]3O)[C@H](O)[C@H]2O[C@@H]2O[C@H](CO)[C@@H](O)[C@H](O)[C@H]2O)CC[C@]2(C)[C@H]3CC[C@]45OC[C@@]6(CC[C@](C)(C=O)C[C@H]64)[C@H](O)C[C@@]5(C)[C@]3(C)CC[C@@H]12 | -75.9% (active)
Cc1nnc(-c2ccc3c(c2)nc(/C=C/c2ccccc2)n3C2CCCCC2)o1 | 64.5%
CC1=C(C(=O)Nc2nc(-c3ccc(Cl)cc3)cs2)[C@H](c2ccc(O)cc2)NC(=O)N1 | 95.4%
Cc1ccc2nc(-c3ccc(C(=O)NNC(=S)Nc4ccccc4)cc3)[nH]c2c1 | 84.6%
S=c1nc2oc(-c3ccccc3)c(-c3ccccc3)c2c(/N=C\c2ccco2)[nH]1 | 84.4%
COc1cc2c(c(OC)c1OC)C(=O)CC(c1cccc(NC(=O)c3ccc(C#N)cc3)c1)O2 (stereo not given) | 62%
O=C(Nc1ccc(Br)cc1)C1=NCCCCN1 | 80.2%
CC(=O)Oc1ccc(OC(C)=O)c2ccccc12 | 51.6%
